Measurements reported in PubChem BioAssay.
Several values for one entry are separate records, joined by “and”; a condition that tells them apart may be missing. Equal entries are not always repeated. Activity calls are given as the source filed them. Unless noted, the rule behind the calls is not given here.

Key:
[1] = viability loss with induced miR-34 in A549 – imaging, A549 dox-inducible miR-34, nuclei and caspase counts, primary screen (AID 1347080;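 active = compounds whose cell count with miR-34 switched on is under 0.7 times the count with it off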); conditions: A549 miR-34 inducible, Hoechst nuclei count, 48 h
[2] = blockers of cellular phospholipid synthesis – cell-based, LOPAC library, screen 4, primary screen (AID 1347384); conditions: animal cells, phospholipid biosynthesis inhibition screen; at 10 µM
[3] = galactose survival enhancers in mitochondrial complex I cybrids – cell-based, galactose medium, ATP luminescence, primary screen (AID 1645843;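 active = z-score of at least 1.8 in each of two replicates, scored against plate mean and spread of sample wells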;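 note: positive z means more ATP and so rescue of galactose-driven cybrid death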); conditions: complex I mutant cybrid cells, 72 h, stronger effect = higher value
[4] = compounds altering viability of human ES cells (AID 493140); conditions: human embryonic stem cell survival screen; stronger effect = higher value;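 note: cells exposed to compounds for four days before counting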
[5] = chitosan synthesis blockers in C. neoformans – flow cytometry, Cibacron Brilliant Red staining (AID 1347148); conditions: Cryptococcus neoformans chitosan, stronger effect = lower value; at 10 µM unless noted;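 note: compound exposure lasted three days at 37 degrees C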
[6] = P. berghei load reduction in hepatocytes – cell-based, HepG2, luciferase luminescence, HepG2 viability, primary screen (AID 624349; in the data active = parasite load remaining mostly below about 12%, no sharp cut-off; inactive = mostly above about 10%;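 note: 100% = mean of DMSO negative control wells on the same plate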); conditions: P. berghei liver stage in HepG2, luciferase luminescence, concentration not given here; parasite load remaining: stronger effect = lower value; viability: measured here: HepG2 viability without parasites
[7] = compounds altering HSF1 focus formation in cells – imaging, Selleck Cancer Library (AID 1347162; in the data active = plate-normalised HSF1 focus index below about 0.46); conditions: human cells, HSF1 nuclear foci imaging, at 10 µM; SSMD: measured here: HSF1 foci SSMD mean; cell count: measured here: cell number; plate-normalised HSF1 focus index: stronger effect = lower value
[8] = MELAS cybrid and Rieske KO viability enhancers – cell-based, MELAS cybrids, Rieske KO mouse fibroblasts, CellTiter-Glo, primary screen (AID 1508586;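 active = mean z-score across replicates of 1.96 or higher in either the MELAS or the Rieske mutant cell line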;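 note: z relative to plate mean and SD of compound and empty wells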); conditions: low glucose
[9] = compounds altering circadian rhythm period length – cell-based, LOPAC library, luminescence reporter (AID 2774); conditions: circadian reporter cells, at 7 µM, actives lie on both sides;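 note: values are relative to mean of DMSO wells on each plate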
[10] = system: Hepatitis C virus NS3 helicase; assay: blockers of NS3h binding to ssDNA – biochemical, fluorescence polarization, LOPAC1280 library, primary screen (AID 687035; in the data active = inhibition above about 37%); conditions: Purified HCV NS3 helicase, Cy5-dT15 ssDNA binding fluorescence polarization; stronger effect = higher value; concentration not given here
[11] = compounds altering Cy5-DNA-NS3h complex signal – biochemical, LOPAC1280, artefact control for HCV NS3 helicase inhibitor project (AID 687037); conditions: Cy5-DNA-NS3h complex fluorescence interference counterscreen
[12] = biological target: NAD(+) hydrolase SARM1 (Homo sapiens) (UniProt Q6SZW1); assay: blocking NAD cleavage by SARM1 SAM-TIR – cell lysate, NAD-Glo luminescence (AID 1508614;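 active = compound whose remaining NAD level is above about 45 nM, limit read from the data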;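 note: higher remaining NAD means stronger inhibition of SARM1 NADase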); conditions: SAM-TIR HEK293T lysate NADase, at 1 µM, stronger effect = higher value
NAD(+) hydrolase SARM1 (Homo sapiens), sequence (Q6SZW1 whole entry, looked up, the tested form may be a part): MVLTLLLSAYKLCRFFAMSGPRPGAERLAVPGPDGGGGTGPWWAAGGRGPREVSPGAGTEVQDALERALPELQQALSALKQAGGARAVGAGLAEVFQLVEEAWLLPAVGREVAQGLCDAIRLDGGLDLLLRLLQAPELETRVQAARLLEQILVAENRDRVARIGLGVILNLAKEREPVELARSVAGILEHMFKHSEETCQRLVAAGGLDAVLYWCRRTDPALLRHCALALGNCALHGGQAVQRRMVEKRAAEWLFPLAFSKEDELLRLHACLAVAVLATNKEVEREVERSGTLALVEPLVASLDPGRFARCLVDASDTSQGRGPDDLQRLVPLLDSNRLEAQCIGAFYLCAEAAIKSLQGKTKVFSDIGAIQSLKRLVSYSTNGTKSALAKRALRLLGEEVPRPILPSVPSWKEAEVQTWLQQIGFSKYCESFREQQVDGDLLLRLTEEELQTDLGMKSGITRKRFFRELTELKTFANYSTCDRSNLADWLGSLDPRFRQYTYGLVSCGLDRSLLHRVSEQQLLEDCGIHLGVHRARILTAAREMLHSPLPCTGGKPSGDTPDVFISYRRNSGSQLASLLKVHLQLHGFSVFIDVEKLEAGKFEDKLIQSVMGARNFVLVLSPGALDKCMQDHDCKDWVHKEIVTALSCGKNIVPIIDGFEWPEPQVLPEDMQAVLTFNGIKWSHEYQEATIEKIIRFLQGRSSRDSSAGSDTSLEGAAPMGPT

[13] = biological target: Mitogen-activated protein kinase 7 (Homo sapiens) (UniProt Q13164); assay: Gal4-ERK5 driven luciferase induction – cell-based, HTS, primary screen (AID 1508626;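 active = luciferase signal above three times the same-plate solvent-only control wells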;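 note: luciferase driven by Gal4-ERK5 fusion binding five Gal4 sites before minimal TATA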); conditions: HeLa Gal4-ERK5 transactivation, 18 h, at 5 µM, stronger effect = higher value
Mitogen-activated protein kinase 7 (Homo sapiens), sequence (Q13164 whole entry, looked up, the tested form may be a part): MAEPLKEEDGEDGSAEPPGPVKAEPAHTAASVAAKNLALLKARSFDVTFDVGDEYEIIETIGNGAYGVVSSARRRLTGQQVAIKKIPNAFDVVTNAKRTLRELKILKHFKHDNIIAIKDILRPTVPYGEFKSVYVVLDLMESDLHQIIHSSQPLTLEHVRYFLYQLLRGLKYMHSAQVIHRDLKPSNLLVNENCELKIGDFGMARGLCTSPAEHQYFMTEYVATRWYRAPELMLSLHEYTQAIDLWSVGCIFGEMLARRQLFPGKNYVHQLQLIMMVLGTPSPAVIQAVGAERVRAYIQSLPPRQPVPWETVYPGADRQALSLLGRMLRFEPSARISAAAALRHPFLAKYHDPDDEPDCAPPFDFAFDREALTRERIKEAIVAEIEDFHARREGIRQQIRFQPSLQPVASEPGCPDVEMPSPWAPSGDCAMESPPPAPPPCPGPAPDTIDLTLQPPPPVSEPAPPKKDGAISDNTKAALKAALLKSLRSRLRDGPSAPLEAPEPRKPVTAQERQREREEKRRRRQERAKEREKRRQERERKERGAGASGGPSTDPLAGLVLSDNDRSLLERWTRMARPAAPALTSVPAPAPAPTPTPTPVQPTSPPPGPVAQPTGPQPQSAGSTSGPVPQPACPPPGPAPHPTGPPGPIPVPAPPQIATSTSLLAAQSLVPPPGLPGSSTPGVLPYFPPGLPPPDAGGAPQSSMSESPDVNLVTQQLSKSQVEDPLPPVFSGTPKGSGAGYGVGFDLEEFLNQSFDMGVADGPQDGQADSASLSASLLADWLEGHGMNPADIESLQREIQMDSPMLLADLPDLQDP

[14] = stronger effect = lower value, cell number ratio, induced over uninduced
[15] = measured here: relative caspase fold change +Dox/-Dox
[16] = measured here: total cells with miR-34 induction, stronger effect = lower value
[17] = measured here: total cells without miR-34 induction
[18] = MELAS cybrid survival, CellTiter-Glo 48 h, stronger effect = higher value
[19] = Rieske KO mouse fibroblast survival, CellTiter-Glo 72 h

Question: Which fold change [1, 14] does the source give for `COC(=O)C1=C(C)NC(C)=C(C(=O)OC)C1c1cccc(NC(=O)NCCCN2CCC(c3cccc(OC)c3)CC2)c1` here?
Answer: 1.58 (inactive)

Question: And the fold change [1, 15]?
Answer: 0.349

Question: And the cell count [1, 16]?
Answer: 2200

Question: And the cell count [1, 17]?
Answer: 1390

Question: And the outcome [2]?
Answer: inactive

Question: And the z-score [3]?
Answer: -1.35 (inactive)

Question: With `CCCCC/C=C\C[C@H](O)/C=C/C=C\C/C=C\CCCC(=O)O` as the compound, how does the survival [4] read?
Answer: 93.5 (inactive)

Question: What about the fold change [1, 14] of the same compound?
Answer: 0.969 (inactive)

Question: And the fold change [1, 15]?
Answer: 1.13

Question: What about the cell count [1, 16] of the same compound?
Answer: 5180

Question: And the cell count [1, 17]?
Answer: 5340

Question: And the fold fluorescence [5]?
Answer: 4.99 [at 1 µM] (inactive) and 5.6 [at 1 µM] (inactive)

Question: What does the source list for `CC1=C(/C=C/C(C)=C\C=C\C(C)=C\C(=O)O)C(C)(C)CCC1`?
Answer: survival [4]: 82.2 (inactive); fold change [1, 14]: 0.906 (inactive); fold change [1, 15]: 1.46; cell count [1, 16]: 5680; cell count [1, 17]: 6260; fold fluorescence [5]: 4.39 (inactive)

Question: For `COCCOc1cc2ncnc(Cl)c2cc1OCCOC`, which fold change [1, 14] is on record?
Answer: 1.03 (inactive)

Question: And the fold change [1, 15]?
Answer: 1.13

Question: And the cell count [1, 16]?
Answer: 9200

Question: And the cell count [1, 17]?
Answer: 8960

Question: What about the outcome [2] of the same compound?
Answer: inactive

Question: And the z-score [3]?
Answer: -0.675 (inactive)

Question: With `S=c1[nH]c(-c2ccccc2)cn1-c1ccccc1` as the compound, how does the fold change [1, 14] read?
Answer: 0.982 (inactive)

Question: What about the fold change [1, 15] of the same compound?
Answer: 1.24

Question: What about the cell count [1, 16] of the same compound?
Answer: 9110

Question: What about the cell count [1, 17] of the same compound?
Answer: 9280

Question: And the outcome [2]?
Answer: inactive

Question: What about the z-score [3] of the same compound?
Answer: -0.15 (inactive)

Question: Which results are given for `N[C@@H]1CCCC[C@H]1N.O=C(O)C(=O)O.[Pt]`?
Answer: parasite load remaining [6]: 182% (inactive); viability [6]: 134%; fold change [1, 14]: 0.972 (inactive); fold change [1, 15]: 1.18; cell count [1, 16]: 4570; cell count [1, 17]: 4710; SSMD [7]: 1.36; cell count [7]: 7520; plate-normalised HSF1 focus index [7]: 1.09 (inactive); z-score [8, 18]: 0.335 (inactive); z-score [8, 19]: -0.474; z-score [3]: 1.01 (inactive)

Question: With `C[C@@H](NCCc1ccc(O)cc1)[C@@H](O)c1ccc(O)cc1` as the compound, how does the period change [9] read?
Answer: 0.07 h (inactive)

Question: And the inhibition [10]?
Answer: 0% (inactive)

Question: What about the fluorescence ratio (interference) [11] of the same compound?
Answer: 0.9 (inactive)

Question: What about the fold change [1, 14] of the same compound?
Answer: 0.982 (inactive)

Question: What about the fold change [1, 15] of the same compound?
Answer: 1.22

Question: What about the cell count [1, 16] of the same compound?
Answer: 10600

Question: And the cell count [1, 17]?
Answer: 10800

Question: And the outcome [2]?
Answer: inactive

Question: What about the remaining NAD [12] of the same compound?
Answer: 10 nM (inactive)

Question: And the z-score [3]?
Answer: 0.51 (inactive)

Question: Which results are given for `N=C(N)SCCc1ccc(CCSC(=N)N)cc1`?
Answer: period change [9]: -0.135 h (inactive); inhibition [10]: -5% (inactive); fluorescence ratio (interference) [11]: 0.9 (inactive); fold change [1, 14]: 1.11 (inactive); fold change [1, 15]: 0.636; cell count [1, 16]: 5830; cell count [1, 17]: 5230; SSMD [7]: 1.43; cell count [7]: 7320; plate-normalised HSF1 focus index [7]: 1.08 (inactive)

Question: Which parasite load remaining [6] does the source give for `O=c1[nH]cnc2c1CN=N2` here?
Answer: 22.2% (inactive)

Question: And the viability [6]?
Answer: 60.5%

Question: And the fold change [1, 14]?
Answer: 0.891 (inactive)

Question: And the fold change [1, 15]?
Answer: 1.16

Question: And the cell count [1, 16]?
Answer: 9860

Question: What about the cell count [1, 17] of the same compound?
Answer: 11100

Question: And the outcome [2]?
Answer: inactive

Question: And the z-score [8, 18]?
Answer: 0.591 (inactive)

Question: What about the z-score [8, 19] of the same compound?
Answer: 0.624

Question: And the z-score [3]?
Answer: 0.315 (inactive)

Question: Which parasite load remaining [6] does the source give for `CO/N=C(\C(=O)N[C@@H]1C(=O)N2C(C(=O)O)=C(COC(C)=O)CS[C@H]12)c1csc(N)n1` here?
Answer: 16.7% (inactive)

Question: And the viability [6]?
Answer: 71.5%

Question: And the fold change [1, 14]?
Answer: 0.894 (inactive)

Question: And the fold change [1, 15]?
Answer: 1.17

Question: What about the cell count [1, 16] of the same compound?
Answer: 9420

Question: And the cell count [1, 17]?
Answer: 10500

Question: What about the outcome [2] of the same compound?
Answer: inactive

Question: What about the z-score [8, 18] of the same compound?
Answer: 0.329 (inactive)

Question: What about the z-score [8, 19] of the same compound?
Answer: 0.781

Question: And the z-score [3]?
Answer: -0.18 (inactive)

Question: Which fold change [1, 14] does the source give for `COc1ccc(/C=C/c2nc(NCCCN(C)C)c3ccccc3n2)cc1` here?
Answer: 1.02 (inactive)

Question: And the fold change [1, 15]?
Answer: 1.21

Question: What about the cell count [1, 16] of the same compound?
Answer: 1330

Question: What about the cell count [1, 17] of the same compound?
Answer: 1300

Question: And the outcome [2]?
Answer: inactive

Question: What about the z-score [3] of the same compound?
Answer: -1.21 (inactive)

Question: Which survival [4] does the source give for `CCCCC/C=C\C/C=C\C/C=C\CC1OC1CCCC(=O)O` (stereo unspecified) here?
Answer: 114 (inactive)

Question: And the fold change [1, 14]?
Answer: 0.939 (inactive)

Question: What about the fold change [1, 15] of the same compound?
Answer: 1.34

Question: What about the cell count [1, 16] of the same compound?
Answer: 5900

Question: What about the cell count [1, 17] of the same compound?
Answer: 6280

Question: What about the fold fluorescence [5] of the same compound?
Answer: 4.93 [at 1 µM] (inactive)

Question: With `NC(N)=NCCNS(=O)(=O)c1cccc2cnccc12` as the compound, how does the survival [4] read?
Answer: 124 (inactive)

Question: What about the parasite load remaining [6] of the same compound?
Answer: 46.9% (inactive)

Question: What about the viability [6] of the same compound?
Answer: 111%

Question: What about the fold change [1, 14] of the same compound?
Answer: 0.914 (inactive)

Question: What about the fold change [1, 15] of the same compound?
Answer: 0.868

Question: And the cell count [1, 16]?
Answer: 2220

Question: And the cell count [1, 17]?
Answer: 2430

Question: And the fold fluorescence [5]?
Answer: 3.91 [at 170.4 µM] (inactive)

Question: Which results are given for `O=C1c2ccccc2C(=O)c2c(NCCc3ccc(O)cc3)ccc(NCCc3ccc(O)cc3)c21`?
Answer: inhibition [10]: 13% (inactive); fluorescence ratio (interference) [11]: 1.1 (inactive); fold change [1, 14]: 1.15 (inactive); fold change [1, 15]: 1.12; cell count [1, 16]: 4510; cell count [1, 17]: 3920; SSMD [7]: 0.452; cell count [7]: 6780; plate-normalised HSF1 focus index [7]: 1.04 (inactive); outcome [2]: active; z-score [3]: -0.96 (inactive)

Question: Which fold change [1, 14] does the source give for `COc1ccccc1CN[C@@H]1CCCN[C@@H]1c1ccccc1` here?
Answer: 0.967 (inactive)

Question: What about the fold change [1, 15] of the same compound?
Answer: 1.32

Question: And the cell count [1, 16]?
Answer: 9540

Question: And the cell count [1, 17]?
Answer: 9860

Question: What about the outcome [2] of the same compound?
Answer: inactive

Question: And the z-score [3]?
Answer: -0.42 (inactive)

Question: Which period change [9] does the source give for `CCCCS(=N)(=O)CC[C@H](N)C(=O)O` (stereo partly specified) here?
Answer: -0.045 h (inactive)

Question: And the inhibition [10]?
Answer: -2% (inactive)

Question: And the fluorescence ratio (interference) [11]?
Answer: 1 (inactive)

Question: What about the fold change [1, 14] of the same compound?
Answer: 0.972 (inactive)

Question: And the fold change [1, 15]?
Answer: 2.07

Question: And the cell count [1, 16]?
Answer: 9810

Question: What about the cell count [1, 17] of the same compound?
Answer: 10100

Question: And the outcome [2]?
Answer: inactive

Question: What about the luciferase signal [13] of the same compound?
Answer: 48 AU (inactive)

Question: And the z-score [3]?
Answer: -0.84 (inactive)

Question: With `CC[C@H]1OC(=O)[C@H](C)[C@@H](O[C@H]2C[C@@](C)(OC)[C@@H](O)[C@H](C)O2)[C@H](C)[C@@H](O[C@@H]2O[C@H](C)C[C@H](NC)[C@H]2O)[C@](C)(O)C[C@@H](C)CN(C)[C@H](C)[C@@H](O)[C@]1(C)O` as the compound, how does the fold change [1, 14] read?
Answer: 1.02 (inactive)

Question: And the fold change [1, 15]?
Answer: 1.41

Question: What about the cell count [1, 16] of the same compound?
Answer: 10700

Question: And the cell count [1, 17]?
Answer: 10400

Question: What about the outcome [2] of the same compound?
Answer: inactive

Question: And the z-score [3]?
Answer: 0.37 (inactive)

Question: Which survival [4] does the source give for `CCCCCCCCCCCCCC(=O)N[C@@H](C)[C@H](O)c1ccccc1` here?
Answer: 95 (inactive)

Question: And the fold change [1, 14]?
Answer: 0.995 (inactive)

Question: And the fold change [1, 15]?
Answer: 0.985

Question: What about the cell count [1, 16] of the same compound?
Answer: 6160

Question: And the cell count [1, 17]?
Answer: 6200

Question: What about the fold fluorescence [5] of the same compound?
Answer: 3.67 (inactive) and 4.53 (inactive)
